The results in this text go back to PubChem BioAssay AID686979 (National Center for Advancing Translational Sciences (NCATS), 2013).

Several values for one entry are separate records, joined by “and”; a condition that tells them apart may be missing. Equal values may be shown once. Out of some 420,000 compounds screened, about 50,000 (12%) were called active. Roughly 26% stayed inconclusive and do not appear here. The call rests on the fitted dose curve; in most records, active means well fitted inhibition curve with a large enough effect; inconclusive means small, poorly fitted or top-dose-only effect; inactive means flat fitted curve, though single readings scatter. Shown is part of a subset that was picked to be rich in actives. Entries that show only a call come without a potency.
Potency means the concentration at half of the fitted maximal effect.

The assay in a line: qHTS for Inhibitors of human tyrosyl-DNA phosphodiesterase 1 (TDP1): qHTS in cells in presence of CPT. Further: nearly all actives have a fitted effect of over 55% in size. To be noted: chicken DT40 Tdp1-/-;hTDP1 cells + 20 nM CPT, ATP luminescence, 48 h; series mostly up to 46.2 µM. In a few lines:
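Cell growth measured by CellTiter-Glo luminescence after a minimum 48 h, 37 C compound exposure with 20 nM CPT in Tdp1-knockout DT40 cells stably expressing hTDP1, seeded 400/well; qHTS titration format.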
On to `CCc1ccc(S(=O)(=O)c2nnn3c2nc(N2CCN(CC)CC2)c2sccc23)cc1`, for which the Potency entry is “inactive”.
On to `Cc1cc(C)n(-c2ccc3nncn3n2)n1`, for which the Potency result was “inactive”.
Take `Cc1ccc2nc(SCC(=O)N3CCN(c4ccccc4)CC3)nc(=O)n2c1`: the Potency result was “inactive”.
Same read-out and setting: under `CCc1nc2ccccc2c(C(=O)NCc2ccc(OC)cc2)c1C` stands “inactive”; under `O=C(C1CCN(Cc2ccc(Cl)cc2)CC1)N1CCN(Cc2ccc3c(c2)OCO3)CC1`, 23.1 µM (active); under `C[C@@H]1CN([C@H](C)CO)C(=O)CCCn2cc(nn2)CO[C@H]1CN(C)S(C)(=O)=O`, “inactive”.
On to `Cc1cc(C)n(-c2cc(Oc3ccccc3)ncn2)n1`, for which the Potency entry is “inactive”.
Take `CC(C)N(C(=O)CSc1nc(COc2ccccc2)nc2ccccc12)C(C)C`: the Potency was 23.1 µM (active).
On to `CCc1ccccc1NC(=O)c1cnn(-c2ccc(F)cc2)c1C1CCNCC1`, for which the Potency result was “inactive”.
The same measure, in the same setting: to `COc1ccccc1NC(=O)C1CCN(C(=O)c2ccc(C(C)(C)C)cc2)CC1` belongs 23.1 µM (active).
The same measure, in the same setting: to `NC(=O)c1ccc(N2CCCC2)nc1` belongs “inactive”.
For `COCCCn1cc(CN2CC(N(C)C)CS2(=O)=O)nn1` (stereo unspecified), the Potency result was “inactive”.
Same read-out and setting: under `CC(C)(C)N1CC(c2nc3ccccc3n2Cc2ccc(F)cc2)CC1=O` (stereo unspecified) stands “inactive”; under `COc1ccc(-c2nc(CS(=O)CC(=O)NCc3cccnc3)c(C)o2)cc1OC` (stereo unspecified), “inactive”; under `Cc1ccc(S(=O)(=O)NCC(=O)Nc2ccc3c(c2)OCCO3)cc1`, “inactive”.
On the same count and under the same terms, under `COC(=O)c1sccc1NC(=S)Nc1ccc(C)cc1` stands “inactive”; under `CC(Sc1nnc(-c2ccccc2F)n1C1CC1)C(N)=O` (stereo unspecified), “inactive”; under `Cc1nn(C)cc1N1C(=O)c2cccc3c(N)ccc(c23)C1=O`, “inactive”.
On to `COCCCNC(=O)C1CC(=O)N(CCc2ccc(F)cc2)C1` (stereo unspecified), for which the Potency result was “inactive”.
For `COC(=O)c1cc(=O)n(-c2c(Cl)cc(C(F)(F)F)cc2Cl)[nH]1`, the Potency result is “inactive”.
With `COc1ccc(/C=C(/NC(=O)c2ccccc2)C(=O)Nc2cccc(C(=O)O)c2)cc1`, the Potency result is “inactive”.
Take `Cc1cc(=O)[nH]c(N/N=C/c2ccc3c(c2)OCCO3)n1`: the Potency entry was “inactive”.
As for `COc1ccc(OC)c(Nc2nc3ccccc3n3cnnc23)c1`, the Potency is 4.11 µM (active).
Still for that read-out and setting: to `CC(C)CN(C(=O)Cn1c(=O)cnc2ccccc21)C1CCS(=O)(=O)C1` (stereo unspecified) belongs “inactive”; to `NS(=O)(=O)c1ccc(CNC(=O)c2cccc(Oc3ccccc3)c2)cc1`, “inactive”.
The same measure, in the same setting: under `COc1cn(CC(=O)Nc2cccc(C)c2C)c(CN2CCCCC2)cc1=O` stands “inactive”.
Still for that read-out and setting: to `COc1ccc(CNC(=O)c2nnn(CC(=O)Nc3cc(C)cc(C)c3)c2N)cc1` belongs “inactive”; to `CCN(C(=O)COC(=O)c1ccccc1O)c1cccc2ccccc12`, “inactive”.
As for `CCCCc1ccc(NC(=O)NCc2cccnc2)cc1`, the Potency result is “inactive”.
Still for that read-out and setting: to `CC1(C(=O)NS(=O)(=O)c2ccc(C#N)cc2)CCN1C(=O)c1ccc(C2CCCCC2)cc1` (stereo unspecified) belongs “inactive”; to `C/C=C/C=C/C(=O)OCC(=O)Nc1ccc(Cl)cc1`, “inactive”.
Turning to `COc1cc(NC(=O)c2cncc(-c3ccc(C#N)cc3)c2)cc(C(=O)Nc2cccc(C(F)(F)F)c2)c1`, the Potency was 8.2 µM (active) and 16.4 µM (active).
In the case of `O=C(CC(NC(=O)c1ccccc1)c1ccccc1)Nc1ccc(F)c(F)c1` (stereo unspecified), the Potency entry is “inactive”.
With `Cc1ccc(NC(=O)CSc2nnc3[nH]c(=O)cc(C)n23)cc1Cl`, the Potency entry was “inactive”.
The same measure, in the same setting: to `CN=C1S/C(=C\c2c(OC)cc(OC)cc2OC)C(=O)N1C` belongs “inactive”; to `COc1ccc([C@@H]2[C@@H]3C(=O)N(C(C)(C)C)C(=O)[C@@H]3[C@]3(Cc4ccccc4)C(=O)N(c4cccc(Br)c4)C(=O)N23)cc1`, “inactive”.
Consider `O=C(Cn1nnc(N2CCCCC2)n1)c1ccc(Cl)c(Cl)c1`, for which the Potency entry is “inactive”.
Same read-out and setting: under `O=C(Cc1ccc(F)cc1)N1CCN=C1SCc1cccc([N+](=O)[O-])c1` stands “inactive”; under `CC1=CC(C)(C)Nc2ccc(OC(=O)CN3C(=O)C4CCCCC4C3=O)cc21` (stereo unspecified), 1.64 µM (active); under `C=CCc1ccc(OCC(O)CN2CCN(Cc3ccccc3)CC2)c(OC)c1` (stereo unspecified), “inactive”.
In the case of `CCOCCn1c(C(C)C)nc2ccccc21`, the Potency result was “inactive”.
On the same count and under the same terms, under `CCCCOC(=O)Nc1nnc(CC(=O)NCc2ccccc2)s1` stands “inactive”.
For the molecule `O=C(c1cc(-c2ccc(F)cc2)on1)N1CCN(c2ccc(F)cc2)CC1`, the Potency entry is “inactive”.
Same read-out and setting: to `COc1ccc(CN2C(=O)C(CC(=O)NC3CCCCC3)CC(C(=O)N3CCOCC3)=C2C)cc1` (stereo unspecified) belongs “inactive”; to `CN=C(c1ccccc1)c1c(C)cccc1C`, “inactive”; to `CCc1ccccc1NC1c2ccccc2C(=O)N1c1cccnc1` (stereo unspecified), “inactive”.
Consider `Cc1cc(O)c(Sc2ccccc2)c(=O)o1`, for which the Potency entry is “inactive”.
Regarding `COc1ccc(N/C=C(\C2OC(=O)c3ccccc32)[N+](=O)[O-])cc1` (stereo unspecified), the Potency entry was “inactive”.
On the same count and under the same terms, to `CC1CN(S(=O)(=O)c2cccc(C(F)(F)F)c2)CN1C(=O)N1CCOCC1` (stereo unspecified) belongs “inactive”.
Still for that read-out and setting: to `O=C(COc1ccc(S(=O)(=O)N2CCCC2)cc1[N+](=O)[O-])N1CCCCC1` belongs “inactive”.
Take `O=C(Nn1cnnc1)c1ccc([N+](=O)[O-])cc1`: the Potency result was “inactive”.
The same measure, in the same setting: to `COc1ccc(C(=O)CSc2c(C(C)C)cnc3c2c(=O)n(C)c(=O)n3C)cc1` belongs 16.4 µM (active).
As to `O=C(OCC(=O)N1CCCC1=O)c1cc(S(=O)(=O)N2CCOCC2)ccc1Cl`, the Potency entry is “inactive”.
On to `CCC(C)Cn1c(O)cc2nn(-c3nc4ccccc4s3)c(=O)c-2c1C` (stereo unspecified), for which the Potency is 14.6 µM (active).
Consider `CCCn1c(C(O)c2ccc(OCC)cc2)nc2ccccc21` (stereo unspecified), for which the Potency is 20.6 µM (active).
The same measure, in the same setting: under `Cc1nc2ccccc2cc1OCc1ccc(F)cc1` stands 11.6 µM (active); under `Cc1ccc(C2(C)NC(=O)N(CC(=O)Nc3ccccc3C(=O)N3CCCCC3)C2=O)cc1` (stereo unspecified), “inactive”.
The same measure, in the same setting: under `O=C(NC1CCN(C(=S)Nc2ccc(Cl)cc2)CC1)C1CCCCC1` stands “inactive”; under `C#CCOCCOCCOCCNc1nc(N2CCN(C(=O)[C@H](CCCCN)n3cc(CCC(=O)O)nn3)CC2)nc(N2CCN(C(=O)[C@H](CCCCN)n3cc(CC(C)O)nn3)CC2)n1` (stereo partly specified), “inactive”.
In the case of `Cc1cccc(NC(=O)c2cccnc2Cl)n1`, the Potency entry is “inactive”.
Still for that read-out and setting: under `Oc1ccc(-c2nnc(Nc3ccccc3)c3ccccc23)cc1` stands “inactive”; under `O=c1oc2ccccc2c(CNc2ccccc2)c1[N+](=O)[O-]`, “inactive”; under `CN1C(=O)[C@H]2[C@@H](C3CC3)N3C(=O)CN(Cc4ccccc4)C(=O)[C@@]3(C)[C@H]2C1=O`, “inactive”.
Consider `O=C(NCc1ccncc1)c1cccc(NS(=O)(=O)c2ccc(F)c(F)c2)c1`, for which the Potency entry is “inactive”.
Still for that read-out and setting: under `COc1ccc(OC)c(-c2csc(-c3cccs3)n2)c1` stands “inactive”; under `CCOc1cc(C(C(=O)NCC2CCCO2)N(C(=O)Cn2nnc3ccccc32)c2cccc(OC)c2)ccc1O` (stereo unspecified), “inactive”.
Take `CN(Cc1ccccc1)C(=O)c1cn(C)c2ccc(S(=O)(=O)N(C)C3CCCCC3)cc2c1=O`: the Potency result was “inactive”.
Consider `Cc1noc(C)c1C(=O)NCCc1ccc(S(N)(=O)=O)cc1`, for which the Potency entry was “inactive”.
The same measure, in the same setting: to `CC(C)n1c(=O)[nH]c2cc(C(=O)Nc3ccccc3)ccc21` belongs “inactive”; to `COc1ccc(NC(C)=O)cc1NC(=O)CN1CCN(c2ccccn2)CC1`, “inactive”.
On to `COc1ccc2cc(C(=O)O)n(CC(=O)c3ccccc3)c2c1`, for which the Potency entry is “inactive”.
Regarding `COc1cc2c(cc1OC)CC(=O)N(CCCN(C)C[C@H]1Cc3cc(OC)c(OC)cc31)CC2`, the Potency result was “inactive”.
Same read-out and setting: under `CN(C)C(CNC(=O)c1cc2ccccc2o1)c1ccccc1` (stereo unspecified) stands “inactive”.
Still for that read-out and setting: to `COc1ccc(N2CCN(C(=O)CCNC(=O)c3ccc(Br)cc3)CC2)cc1` belongs “inactive”; to `Cc1cc(C)cc(CN2CCc3nnc(C(NS(C)(=O)=O)C(C)C)n3CC2)c1` (stereo unspecified), “inactive”; to `Cn1c(=S)sc2ccc3ccccc3c21`, “inactive”.
As to `O=C(CCc1nnc(Cc2ccc3c(c2)OCO3)o1)NCCc1ccccc1Cl`, the Potency was 11.6 µM (active).
`CN(C)c1ccc(/C=C/c2sc3ccccc3[n+]2C)cc1`: the Potency is 0.0447 µM (active).
Still for that read-out and setting: under `N#Cc1nc(/C=C/c2ccc(F)cc2)oc1NCc1ccc(F)cc1` stands “inactive”; under `Cc1ccc(C(=O)OCC(=O)Nc2ccc(Cl)cn2)cc1S(=O)(=O)N1CCOCC1`, “inactive”.
Turning to `CCN1C(=O)[C@H]2[C@@H](c3ccc(SC4CCCCC4)c(OC)c3)N[C@@](Cc3ccccc3)(C(=O)OC)[C@H]2C1=O`, the Potency was 16.4 µM (active).
With `COc1cccc(-c2nc3cc(C)ccc3o2)c1`, the Potency result was “inactive”.
`O=C(Nc1ccc(C(=O)O)cc1)/C(=C\c1ccccc1)NC(=O)c1ccc(Br)cc1`: the Potency result is “inactive”.
On to `CCOc1ccc(C(=O)NC2CCN(C(=O)Nc3ccccc3OC)CC2)cc1`, for which the Potency entry is “inactive”.
On the same count and under the same terms, under `CCc1ccc(OCC(=O)OC(C)C(=O)NC2CC2)cc1` (stereo unspecified) stands “inactive”; under `O=C(Cn1cc(C(F)(F)F)ccc1=O)N/N=C/c1ccc(Cl)cc1Cl`, “inactive”; under `CCCNC(=O)C1(C)CCCN(Cc2cccc(C(F)(F)F)c2)C1` (stereo unspecified), 18.4 µM (active).
As for `O=C(N/N=C\c1cccnc1)c1cc(-c2ccccc2)nc2c(Cl)cccc12`, the Potency was 10.3 µM (active).
The same measure, in the same setting: to `CCCn1c(N)c(C(=O)CSc2nnc(Cc3cccs3)n2C2CC2)c(=O)[nH]c1=O` belongs “inactive”; to `CN1CCN(c2ccc(CNS(=O)(=O)c3cccc(F)c3)cc2)CC1`, “inactive”; to `CC1CCN(c2oc(-c3ccccc3F)nc2C#N)CC1`, 16.4 µM (active).
On the same count and under the same terms, under `Cc1ccc(N(CCC(=O)O)S(=O)(=O)c2cccc(C(F)(F)F)c2)cc1` stands “inactive”.
The same measure, in the same setting: to `COc1cc(NS(=O)(=O)c2ccc(N=Cc3c(C)[nH]n(-c4ccccc4)c3=O)cc2)nc(OC)n1` belongs “inactive”.
As for `C[C@H]1CN([C@@H](C)CO)C(=O)CCCn2cc(nn2)CO[C@@H]1CN(C)S(=O)(=O)c1ccc(-n2cccn2)cc1`, the Potency entry is “inactive”.
On the same count and under the same terms, to `COc1ccc(CC(=O)Nc2nc(-c3ccc(F)c(F)c3)cs2)cc1OC` belongs 10.3 µM (active); to `COc1ccc(CNC2CCCCC2)cc1`, “inactive”.
For `CCC1CN(CCNC(=O)c2cccnc2C)Cc2cc(OC)ccc2O1` (stereo unspecified), the activity change, negative = growth inhibition was 21.1% [at 9.04 µM] (inactive).
In the case of `COc1ccc(C(=O)Nc2onc3c2CCCC3)cc1`, the Potency entry is “inactive”.
Same read-out and setting: under `O=C(OCC(=O)N1CCN(C(=O)c2ccco2)CC1)c1cccc(O)c1` stands “inactive”; under `O=C1c2ccccc2S(=O)(=O)N1Cc1c(F)cccc1Cl`, “inactive”.
Still for that read-out and setting: to `CCN1/C(=C/c2ccc3ccc(C)cc3[n+]2CC)Sc2ccccc21` belongs 2.06 µM (active).
